From PubChem BioAssay AID686978 (National Center for Advancing Translational Sciences (NCATS), 2013)
Where “and” joins values, the source holds several entries; their conditions need not be identical. Equal values may be shown once. Hit rate of the full screen: of about 420,000 compounds, about 64,000 (15%) were called active. About 27% were inconclusive and are not listed. Calls come from the whole dose curve; as a rule, active = well fitted inhibition curve with a large enough effect; inconclusive = small, poorly fitted or top-dose-only effect; inactive = flat fitted curve, though single readings scatter. Not all results are given here. Where a call stands in place of a potency, no number is given. Some structures have more than one record in an assay (separate samples or runs), and their calls can disagree.

Experiment: qHTS for Inhibitors of human tyrosyl-DNA phosphodiesterase 1 (TDP1): qHTS in cells in absence of CPT; note: nearly all actives have a fitted effect of over 55% in size
Details: DT40 Tdp1-/- hTDP1 cells, no CPT, ATP luminescence, 48 h; activity change, negative = growth inhibition: at 46.2 µM (top of the series)
How it was run: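 Stably hTDP1-transfected Tdp1-null chicken DT40 cells were treated with library compounds minus camptothecin and grown for at least 48 hr at 37 °C, after which cellular ATP was quantified by luminescence.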
Potency is the fitted concentration of half-maximal effect.

Compound | Potency
CC(C)OCC(O)CN1CCN(C(c2ccccc2)c2ccccc2)CC1 (stereo unspecified) | inactive
CCN(CC)C(=O)C1=C(C)N(Cc2ccc(F)cc2)C(=O)C(CC(=O)NC2CCCC2)C1 (stereo unspecified) | inactive
CC(=O)Oc1ccc2c(=O)oc(-c3ccc([N+](=O)[O-])cc3)nc2c1 | inactive
CN(CCc1cnn(C)c1)Cc1cn(C)nc1-c1ccccc1F | inactive
COc1ccc(-n2c(-c3ccc(OC)c(OC)c3)n[nH]c2=S)cc1 | inactive
Cc1[nH]c2ccccc2c1C(=O)CSCC(=O)O | inactive
Cc1cccc(S(=O)(=O)N(C)C[C@@H]2OCc3cnnn3CCCC(=O)N([C@H](C)CO)C[C@@H]2C)c1 | inactive
CCN(CC)CCn1c(=S)[nH]c2ncccc2c1=O | inactive
Cc1cc(=O)oc2c3c(cc(OCC(=O)NCCC(=O)N[C@@H](C)C(=O)O)c12)OC(C)(C)CC3 | inactive
C#CCOCCOCCOCCNc1nc(N2CCN(C(=O)[C@H](C(C)C)n3cc(CCO)nn3)CC2)nc(N2CCN(C(=O)[C@H](C(C)C)n3cc(CCO)nn3)CC2)n1 | inactive
CC12CCC(=O)N1C(C(=O)Nc1ccc(F)c(F)c1F)CS2 (stereo unspecified) | inactive
Cn1c(=NC(=O)CSCC(=O)N2CCOCC2)sc2ccccc21 | inactive
CC(C)Oc1ccc(S(=O)(=O)N2CCOCC2)cc1NC(=O)C1CCCC1 | inactive
O=C(CSCc1cccs1)N1CCCC1 | inactive
CC(C)NC(=O)N1CC[C@@]2(CCCN(C(=O)c3ccco3)C2)C1 | inactive
CCN(CC)C(=O)[C@H]1C[C@H](CC(=O)NCC23CC4CC(CC(C4)C2)C3)C(=O)N2CCc3c([nH]c4cc(CCC(=O)N(C)C)ccc34)[C@]12C | 18.4 µM (active)
CNc1nc(=O)n(C2CCCO2)cc1C (stereo unspecified) | inactive
COc1cccc2c(C)c(C(=O)O)[nH]c12 | inactive
CC1=NN(c2ccc(Cl)c(C(=O)O)c2)C(=O)/C1=C/c1ccc(-c2ccccc2[N+](=O)[O-])o1 | inactive
N#CNC1=NCN(CCc2ccccc2)CN1 | inactive
CC(=O)N1c2ccc(S(=O)(=O)N3CCC(C(=O)NCc4ccc(F)cc4)CC3)cc2CC1C (stereo unspecified) | inactive
O=C(NCc1ccccn1)Nc1ccc(F)cc1 | inactive

Compound | Potency
O=C(CC(c1ccccc1)c1ccccc1)NCC(O)c1ccc([N+](=O)[O-])cc1 (stereo unspecified) | inactive
CCOC(=O)c1nnn(CC(=O)Nc2cccc(F)c2)c1C(=O)OCC | inactive
Cc1nn(-c2ccccc2)c(C)c1/C=N/NC(=O)CSc1nc2ccccc2c(=O)n1-c1ccccc1 | 18.4 µM (active)
Cc1cccc(CSc2nc3ccncc3n2Cc2ccc(C(=O)O)cc2)c1 | inactive
COc1ccc(-c2cc(=O)c3c(O)cc(O[C@@H]4O[C@H](CO[C@@H]5O[C@@H](C)[C@H](O)[C@@H](O)[C@H]5O)[C@@H](O)[C@H](O)[C@H]4O)cc3o2)cc1O | inactive
O=C(Nc1ccccc1C(=O)NCCCn1ccnc1)c1ccc(Cl)cc1Cl | inactive
CC(=O)Nc1ccc(S(=O)(=O)Nc2ccc(N3CCCCC3)cc2)cc1 | 2.91 µM (active)
CN(CC(=O)Nc1c(Cl)cccc1Cl)C(=O)CNC(=O)C1CCCCC1 | inactive
Cc1ccnc(NC(=O)c2ccco2)n1 | inactive
O=C(/C(=C/c1cccc(Cl)c1)c1nc2ccccc2[nH]1)c1ccccc1 | 23.1 µM (active)
Cc1cc(C)c(C#N)c(SCC(=O)Nc2ccccc2)n1 | inactive
COc1cc(C)c(Cl)cc1S(=O)(=O)n1ccnc1 | inactive
CCCN(CCC)S(=O)(=O)c1cc2c(cc1Br)CCN2C(=O)CC | 5.8 µM (active)
CCOc1ccc(CN(C)C(=O)c2ccc(=O)[nH]c2)cc1 | inactive
CCC(C)NC(=O)CSC1=Nc2ccccc2C2=NC(CCC(=O)NCc3ccco3)C(=O)N12 (stereo unspecified) | inactive
Cc1ccc(OCCCn2c(=O)oc3ccccc32)cc1 | inactive
O=C(OCc1ccc([N+](=O)[O-])cc1)C1CC(=O)N(Cc2ccccc2Cl)C1 (stereo unspecified) | inactive
O=C(Nc1ccc(N2CCOCC2)c(Cl)c1)c1ccc(S(=O)(=O)N2CCOCC2)cc1 | 14.6 µM (active)
COc1ccc(OC)c(NC(=O)CSc2nc(N)c(-c3ccccc3)c(=O)[nH]2)c1 | inactive
CN(C)S(=O)(=O)c1ccc(Cl)c(NC(=O)COC(=O)CC(NC(N)=O)c2ccc(Cl)cc2)c1 (stereo unspecified) | inactive
CC(C)CCN1CCN(C/C=C/c2ccco2)CC1CCO (stereo unspecified) | inactive
COC(=O)C1C(=O)CC(C)(O)C(C(=O)OC)C1c1ccc2c(c1)OCO2 (stereo unspecified) | inactive

Compound | Potency
COC(=O)N1CN(C(=O)OC)CN(C(=O)OC)C1 | inactive
CC(C)C(=O)Nc1ccc(C(=O)NNC(=O)c2cccs2)cc1 | inactive
CCN(CC)c1ccc(C(=O)c2cnc(/N=C/N(C)C)s2)cc1 | inactive
COc1cccc(-c2ccc(SCC(=O)N3CCN(c4ccccc4)CC3)nn2)c1 | 16.4 µM (active)
COCC(=O)N=Nc1c(O)[nH]c2ccccc12 | inactive
CS(=O)(=O)N1CCN(c2cccc(Cl)n2)CC1 | inactive
CCOC(=O)c1cc2cc(-c3c(C(=O)OCC)oc4cc(O)cc(O)c4c3=O)ccc2o1 | 23.1 µM (active)
CCN(CC)C(=O)CSc1nc2ccsc2c(=O)n1Cc1ccccc1Cl | 23.1 µM (active)
Cc1ccc(F)c(S(=O)(=O)NC(=O)C2(C)CCN2C(=O)CCc2cccs2)c1 (stereo unspecified) | inactive
C=CCOc1cccc(CNn2cn[nH]c2=S)c1 | inactive
CNS(=O)(=O)c1cccc(C(=O)NCC2CCCCC2)c1 | inactive
Cc1ccc(C)c(NC(=S)NNC(=O)c2csc(C)c2)c1 | 18.4 µM (active)
Cc1ccc(S(=O)(=O)N2CCOCC2)cc1NC(=O)c1ccncc1 | inactive
CSc1ncnc2c1ncn2CCCNCc1ccco1 | inactive
Cc1ccc(N2CC(C(=O)NCCS(=O)(=O)N3CCN(c4ccccc4)CC3)CC2=O)cc1 (stereo unspecified) | inactive
CCN1CCN(c2ccc(/C=C/c3ccnc4ccccc34)cc2)CC1 | 17.8 µM (active)
CCCN=C1NC(=O)C(CC(=O)NCCc2ccc(OC)c(OC)c2)S1 (stereo unspecified) | inactive
O=c1c2cc3c(=O)n(CC4CCCO4)c(=O)c3cc2c(=O)n1CC1CCCO1 (stereo unspecified) | inactive
N/C(Cc1ccc([N+](=O)[O-])cc1)=N\OC(=O)C1CCCCC1 | inactive
Cc1ccc(NS(=O)(=O)c2ccc(C(C)(C)C)cc2)cn1 | inactive
COc1ccc(-c2nn3c(=O)cc(CN4CCN(C(=O)c5ccc(OC)c(OC)c5)CC4)nc3s2)cc1 | inactive
Cc1nn(CC(=O)N2CCN(c3cccc(C(F)(F)F)c3)CC2)c(=O)c2cc3sccc3n12 | inactive

Compound | Potency
CC(C)(C)C(=O)COC(=O)c1cc(S(=O)(=O)N2CCCCC2)ccc1N1CCOCC1 | inactive
Cc1nnc(C)c2c(C)n(N)c(C)c12 | inactive
NNC(=O)C1CCCn2c1nc1sc3c(c1c2=O)CCCC3 (stereo unspecified) | inactive
O=C(Nc1cc(=O)[nH]c2ncnn12)c1ccccc1Cl | inactive
CN(CCOc1ccccc1)C(=O)c1cc(COc2c(F)cccc2F)on1 | inactive
Cn1c(NC(=O)c2ccc3c(c2)OCO3)cc(=O)n(C)c1=O | inactive
Cc1ccc(NC(=S)NCCN2CCOCC2)cc1 | inactive
O=C(CNCCC1=CCCCC1)Nc1ccccc1N1CCCCCC1 | 23.1 µM (active)
Cc1nc2c(OCC(=O)C(C)(C)C)cccn2c1N(C)Cc1cccs1 | inactive
CCN(CCn1cccn1)C(=O)CC1C(=O)NCCN1Cc1cccc(OC)c1OC (stereo unspecified) | inactive
COc1ccc(N(CC(=O)N2CCCCCC2)S(=O)(=O)c2ccccc2)cc1 | inactive
CSc1ccc(CNC(=O)c2ccc(NC(=O)C3=CSCCO3)cc2)cc1 | inactive
Cc1cc(C(=O)CSc2nc(N)cc(=O)[nH]2)c(C)n1-c1cccc(F)c1 | 4.61 µM (active)
CN(C(=O)COc1nnc(-c2cccs2)c(-c2cccs2)n1)c1ccccc1 | 18.4 µM (active)
COc1ccc(Nc2cc(C)nc(-n3nc(C)cc3C)n2)cc1 | 0.184 µM (active)
CCC(C)CN1C(=O)CN(S(C)(=O)=O)CC1(C)C(=O)Nc1ccc2c(c1)OCCO2 (stereo unspecified) | inactive
COc1ccc(C(=O)NCC(=O)N/N=C/c2ccc([N+](=O)[O-])o2)cc1OC | 5.17 µM (active)
CSc1ccc(S(=O)(=O)NC2CCCCC2)cc1 | inactive
CCC(Sc1nncn1C)C(=O)Nc1nnc(-c2ccc(Cl)cc2)s1 (stereo unspecified) | inactive
COc1ccc(/C=C(\C#N)C(=O)OCC(=O)N(C)C2CCS(=O)(=O)C2)cc1 (stereo unspecified) | inactive
Nc1ccc(Cl)c(S(=O)(=O)Nc2ccccc2Cl)c1 | inactive
CCOc1cc(/C=N/Nc2cc(C)nc3ccc(C)cc23)ccc1O | 25.9 µM (active)

Compound | Potency
CN(C)C(CNC(=O)c1cccc(C#N)c1)c1ccco1 (stereo unspecified) | inactive
COc1cccc(NC(=O)C2c3cc(OC)c(OC)cc3C(=O)N(C)C2c2cccnc2)c1 (stereo unspecified) | inactive
Cc1cc(NC(C)C)n2c(nc3ccccc32)c1C#N | inactive
CS(=O)(=O)N(CC(=O)Nc1ccc(F)cc1)C1CCCCC1 | inactive
COC(=O)c1ccc(N2CCOCC2)c(NC(=O)c2ccc(Br)o2)c1 | inactive
COc1ccc(Cn2cc(CN3CCS(=O)(=O)N(Cc4ccc(-c5cccc(Cl)c5)cc4)C(C)C3=O)nn2)cc1 (stereo unspecified) | 25.9 µM (active)
CCCCCCCCCCCC(=O)O[C@H](CC(=O)O)C[N+](C)(C)C | inactive
CC(C)(C)OC(=O)C1=C(CO)CS[C@@H]2[C@H](NC(=O)Cc3ccccc3)C(=O)N12 | inactive
CCOC(=O)c1nnn2c1nc(N1CCN(c3ccccc3)CC1)c1ccccc12 | 14.6 µM (active)
CC1(C)CC(CC(=O)O)C(=O)O1 (stereo unspecified) | inactive
COc1ccc(CSc2nnnn2-c2ccc(C(=O)O)cc2)cc1 | inactive
Cc1ccc2nc(NC(=O)CSc3nc(=O)n(CCCN(C)C)c4c3CCC4)sc2c1 | 13 µM (active)
COc1ccc(C(=O)N(Cc2ccccc2)c2ccc(C)cc2)cc1S(=O)(=O)N1CCOCC1 | 14.6 µM (active)
OC(COc1ccc2ccccc2c1)CN1CCOCC1 (stereo unspecified) | inactive
Cc1ccc(S(=O)(=O)N(CC(O)CN2C(=O)NC(C)(C)C2=O)c2cccc([N+](=O)[O-])c2)cc1 (stereo unspecified) | inactive
S=c1[nH]nc(Nc2ccccc2)s1 | inactive
Cc1c(Cl)c([N+](=O)[O-])nn1CCCC(=O)NC(C)c1ccccc1 (stereo unspecified) | inactive
O=C(C[C@H]1C(=O)N(c2ccc(F)c(F)c2)C[C@@H]1Cc1ccccc1)Nc1ccccc1 | inactive and 15.8 µM (active)
